Results filed as inconclusive are left out. Activity calls are given as the source filed them. Calls come from the whole dose curve; as a rule, active = well fitted curve in the direction sought with a large enough effect; inconclusive = small, poorly fitted or top-dose-only effect, or another doubt; inactive = no such curve, though single readings can be large or run the other way.
molecular target: Protein phosphatase EYA2 (Homo sapiens) (UniProt O00167); experiment: Inhibitors of Eya2ED: Hit Confirmation in Primary Screen; conditions: Recombinant Eya2ED, OMFP fluorescence phosphatase assay; series mostly up to 76.9 µM; activity change, negative = inhibition: at the top concentration
Sequence (O00167 whole entry, looked up): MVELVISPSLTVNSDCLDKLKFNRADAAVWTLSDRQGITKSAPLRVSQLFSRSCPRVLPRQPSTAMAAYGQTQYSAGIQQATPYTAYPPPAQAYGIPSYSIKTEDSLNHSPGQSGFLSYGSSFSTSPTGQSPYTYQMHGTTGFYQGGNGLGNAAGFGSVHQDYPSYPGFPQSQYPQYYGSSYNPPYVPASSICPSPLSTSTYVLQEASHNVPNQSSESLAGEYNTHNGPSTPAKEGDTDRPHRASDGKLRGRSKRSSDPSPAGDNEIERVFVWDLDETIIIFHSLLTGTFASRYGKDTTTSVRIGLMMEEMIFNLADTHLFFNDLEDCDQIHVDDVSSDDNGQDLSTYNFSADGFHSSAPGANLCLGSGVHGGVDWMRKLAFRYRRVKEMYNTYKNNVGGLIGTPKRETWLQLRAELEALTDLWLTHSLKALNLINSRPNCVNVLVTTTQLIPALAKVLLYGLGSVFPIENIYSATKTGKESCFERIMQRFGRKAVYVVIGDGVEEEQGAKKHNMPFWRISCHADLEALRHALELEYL
In short: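 Eya2 (dispensed at 0.2 uM) was preincubated 10 min at ambient with compound in 50 mM HEPES pH 7.5, 50 mM NaCl, 5 uM MgCl2, 0.05% BSA, 1 mM DTT. OMFP (dispensed at 50 uM) was then added, and fluorescence (ex 485/em 525 nm) was read after 10 min. Retested as 12-point titrations; EGTA control.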

Activity change, negative = inhibition, inactive:
CC(C)Cc1nnc(NC(=O)c2cc3c(s2)CCC3)s1 -13%, NC(=O)C1CCN(CC(=O)Nc2ccc3c(c2)OCCO3)CC1 -18.7%, Cc1ccc(OCC(=O)N2c3ccccc3NC(=O)C2(C)C)c([N+](=O)[O-])n1 -20.5%, CC(=O)c1c(C)[nH]c(C(=O)COC(=O)COc2ccccc2)c1C 16%, Cn1cccc1CC(=O)NNC(=S)NC(=O)c1ccc(F)cc1 -29.9%, O=C(NN=C1CCCC1)c1[nH]c2ccc(Br)cc2c1-c1ccccc1 -22.3%, O=C(CC1(CC(=O)N2CCOCC2)CCCC1)Nc1ccccc1 12.2%, CCCOc1ccc(C(=O)OCC(=O)c2c(N)n(C)c(=O)n(C)c2=O)cc1OC -21.1%, COc1ccc(CC(=O)Nc2cccnc2)cc1 -22.4%, CC(C)(C)OC(=O)NCCCCCc1nnc(SCc2ccccc2F)o1 -47%, Cn1c(CNC(=O)c2ccc(Cl)cc2)nnc1SCC(=O)NC1=NCCS1 -10.6%, O=C(N/N=C/c1ccc(Sc2nc3ccccc3[nH]2)o1)c1ccncc1 -12.2%, O=C(CCc1nc2ccccc2s1)NCc1ccccc1F 7.84%, CCC(C)N(C(=O)c1csnn1)C(C(=O)NC1CCCC1)c1ccccc1F (centres undefined) -5.36%

Source: PubChem BioAssay AID504895 (National Center for Advancing Translational Sciences (NCATS), 2011)
